# “And” between values parts separate entries of the source, which are not always exact repeats. Equal entries are not always repeated. Results filed as inconclusive are left out. A call without a number means that no potency is given here. Some compounds were tested as several samples or in several runs, with calls that do not always agree. The source made the active and inactive calls. Calls follow the shape of the dose curve; as a rule, active = well fitted inhibition curve with a large enough effect; inconclusive = small, poorly fitted or top-dose-only effect; inactive = flat fitted curve, though single readings scatter.
# Target: Voltage-gated inwardly rectifying potassium channel KCNH2 (Homo sapiens) (UniProt Q12809)
# Assay: qHTS Assay for Small Molecule Inhibitors of the Human hERG Channel Activity (AID 588834);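 also: lower thallium flux fluorescence means stronger hERG block; nearly all actives have a fitted effect of over 50% in size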
# Conditions: U2OS BacMam hERG, FluxOR thallium flux fluorescence; series mostly up to 46.1 µM
# From the text: NIH Chemical Genomics Center [NCGC]
# National Institutes of Environmental Health Sciences [NIEHS]
# National Toxicology Program [NTP]
# We have developed a 1536-well cell-based assay for quantitative high throughput screening (qHTS) to determine in vitro hERG channel blockage as a measure of cardio toxicity with small molecules. This particular assay uses the U2OS cell line which is derived from human osteosarcoma.
# NCGC Assay Protocol Summary:
# HERG assay (FluxORTM thallium flux assay) was initially developed by Invitrogen/Molecular Probes, and then miniaturized into 1536-well plate in a homogeneous format by NCGC. This assay measures the activity of potassium channel using thallium dye (FluxOR) flux as surrogate measurement for potassium into the cells with a FDSS-7000 kinetic plate reader (Hamamatsu Corp., Hamamatsu City, Japan). The hERG ion channel is transduced into mammalian cells (U2OS) using a baculovirus (Bacmam) construct harboring the hERG K+ ion channel. So far we screened LOPAC1280 library (Sigma), the NTP collection of 1408 compounds, and the NCGC Pharmaceutical Collection (NPC), in which many well defined HERG blockers are present. The rank order potencies of many of these compounds are similar to that of other HERG assays (membrane potential, Rb+ flux, patch clamp, etc). This quick and homogeneous assay is also found to be sensitive, specific, and robust.
# Using the FluxORTM thallium flux assay, the activity of potassium channel using thallium dye (FluxOR) flux as surrogate measurement for potassium into the cells was measured in the U2OS cell line transduced with hERG K+ ion channel using a baculovirus (Bacmam) using Opti-MEM medium (Invitrogen) containing 2% fetal calf serum (FCS, HyCone) following loading buffer addition, compound treatment for around 10 minutes and finally adding stimulation buffer. The assay was performed in black clear Kalypsys 1536-well plates. In the screen, Astemizole was used as positive controls. Library compounds were measured for their ability to cause hERG channel blockage in the cell line, as reflected by a decrease in fluorescence intensity, in a concentration-dependent manner. […] AC50 values were determined from concentration-response data modeled with the standard Hill equation.
# qHTS protocol for hERG-U2OS cellular assay
# [Step] [Parameter] [Value] [Description]
# 1. Day 1: Replace medium in 70-80% confluent T225 flask with 2.5 mL of hERG-BacMam virus plus 12.5 mL of phosphate buffered saline (PBS) (corresponding roughly to a multiplicity of infection ratio of 100 virus particles/cell)
# 2. Incubation: 4 hrs @ room Temperature in Dark
# 3. Reagent; Remove virus; wash once with 25 ml DPBS
# 4. Reagent; 35 ml culture medium
# 5. Incubation; 37 °C overnight
# 6. Day2: Reagent; 3 uL; 2000 U2OS cells/well
# 7. Time; 4 hr; 37 °C incubation
# 8. Loading buffer; 1 uL; 0.7X;
# 9. Incubation: 1hr @ RT in Dark.
# 12. Time; 10min; 37 °C incubation
# 13. Read fluorescence Intensity on FDSS for 10 Sec with 1 sec interval
# 14. Reagent; 1 uL; stimulation buffer
# 15. Read fluorescence Intensity on FDSS for 2 min with 1 sec interval
# 16. Detection; Fluorescence Intensity; FDSS
# Potency is read from the fitted curve at half-maximal effect.
# Voltage-gated inwardly rectifying potassium channel KCNH2 (Homo sapiens), sequence (Q12809 whole entry, looked up): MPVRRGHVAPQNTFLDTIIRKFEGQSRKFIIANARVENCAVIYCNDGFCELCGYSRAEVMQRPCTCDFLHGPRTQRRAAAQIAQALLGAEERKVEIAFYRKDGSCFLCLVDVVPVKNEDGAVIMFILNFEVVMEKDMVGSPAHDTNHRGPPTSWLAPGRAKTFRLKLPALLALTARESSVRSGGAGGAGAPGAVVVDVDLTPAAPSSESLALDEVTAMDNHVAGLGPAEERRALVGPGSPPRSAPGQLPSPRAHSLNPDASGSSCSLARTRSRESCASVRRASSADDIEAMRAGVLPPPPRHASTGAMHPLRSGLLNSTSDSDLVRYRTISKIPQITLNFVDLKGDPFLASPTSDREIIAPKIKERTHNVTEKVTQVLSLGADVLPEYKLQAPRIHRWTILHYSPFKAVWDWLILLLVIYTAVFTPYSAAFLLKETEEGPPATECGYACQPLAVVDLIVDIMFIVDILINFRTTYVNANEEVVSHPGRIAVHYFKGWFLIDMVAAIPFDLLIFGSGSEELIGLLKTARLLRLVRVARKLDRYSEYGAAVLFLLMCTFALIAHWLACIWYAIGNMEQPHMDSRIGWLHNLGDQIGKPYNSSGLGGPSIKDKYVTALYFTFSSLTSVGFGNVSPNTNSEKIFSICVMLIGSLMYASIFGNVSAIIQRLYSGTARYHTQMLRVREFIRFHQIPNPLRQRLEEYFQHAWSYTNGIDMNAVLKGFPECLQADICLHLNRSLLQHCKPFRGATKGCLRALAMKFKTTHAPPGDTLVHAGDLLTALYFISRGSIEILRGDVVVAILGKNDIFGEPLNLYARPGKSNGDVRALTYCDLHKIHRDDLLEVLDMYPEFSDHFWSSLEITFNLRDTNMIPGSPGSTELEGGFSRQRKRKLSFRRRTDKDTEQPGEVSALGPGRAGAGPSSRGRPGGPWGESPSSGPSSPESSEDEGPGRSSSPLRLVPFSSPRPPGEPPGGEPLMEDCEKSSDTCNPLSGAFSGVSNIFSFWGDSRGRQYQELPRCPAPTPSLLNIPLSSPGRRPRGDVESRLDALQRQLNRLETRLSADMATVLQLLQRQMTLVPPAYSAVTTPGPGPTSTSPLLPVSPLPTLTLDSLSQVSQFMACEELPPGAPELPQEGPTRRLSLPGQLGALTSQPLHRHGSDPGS
row,Structure (SMILES),Potency
1,C[C@@H](Cc1ccccc1)NCCC(c1ccccc1)c1ccccc1,0.631 µM (active)
2,CC1(C)[C@H](C=C(Cl)Cl)[C@H]1C(=O)OCc1c(F)c(F)cc(F)c1F,inactive
3,Nc1ccc(CCN2CCN(c3cccc(C(F)(F)F)c3)CC2)cc1,2.24 µM (active)
4,ClCC1CO1 (stereo not given),inactive
5,CC(N)[C@H](O)c1ccc(O)c(O)c1 (stereo not given in full),inactive
6,O=[N+]([O-])c1cc(I)c(O)c(I)c1,inactive
7,O=C(NC(=O)c1c(F)cccc1F)Nc1ccc(Cl)c(Oc2ncc(C(F)(F)F)cc2Cl)c1,inactive
8,O=P(O)(O)C(Cl)(Cl)P(=O)(O)O,inactive
9,CC(=O)O[C@H]1C[C@H](O[C@H]2[C@@H](O)C[C@H](O[C@H]3[C@@H](O)C[C@H](OC4CC[C@@]5(C)[C@H](CC[C@@H]6[C@@H]5CC[C@]5(C)[C@@H](C7=CC(=O)OC7)CC[C@]65O)C4)O[C@@H]3C)O[C@@H]2C)O[C@H](C)[C@H]1O[C@@H]1O[C@H](CO)[C@@H](O)[C@H](O)[C@H]1O (stereo not given in full),inactive
10,O=[N+]([O-])c1ccc2nc(N3CCNCC3)ccc2c1,inactive
11,O=C1CN=C(c2ccccc2)c2cc(Cl)ccc2N1CC1CC1,inactive
12,CC1CCC(C(C)C)C(OC(=O)c2ccccc2N)C1 (stereo not given),inactive
13,Oc1cccc[c]1[Hg][Cl],20 µM (active)
14,O=C(CCl)c1ccc(Oc2ccc(C(=O)CCl)cc2)cc1,inactive
15,O=C1CC[C@@]2(O)C3Cc4ccc(O)c5c4C2(CCN3CC2CC2)[C@H]1O5 (stereo not given in full),11.2 µM (active)
16,C[C@]12CCC(=O)C[C@@H]1CC[C@@H]1[C@@H]2CC[C@]2(C)[C@@H](O)CC[C@@H]12,inactive
17,COc1ccc2c(c1OC)C(=O)OC2C1c2cc3c(cc2CCN1C)OCO3 (stereo not given),15.8 µM (active) and inactive
18,c1csc(C2(N3CCCCC3)CCCCC2)c1,inactive
19,OC[C@@H](O)[C@H]1O[C@@H]2O[C@H](C(Cl)(Cl)Cl)O[C@@H]2[C@H]1O,inactive
20,CC1(C)S[C@@H]2[C@H](N)C(=O)N2[C@H]1C(=O)O,inactive

row,Structure (SMILES),Potency
1,C=CC[C@]1(O)CC[C@H]2[C@@H]3CCC4=CCCC[C@@H]4[C@H]3CC[C@@]21C,inactive
2,CCOC(=O)/C=C(C)/C=C/C[C@@H](C)CCCC(C)C,inactive
3,CCOP(=O)(OCC)O/C(=C/Cl)c1ccc(Cl)cc1Cl,inactive
4,Cc1c2ccncc2c(C)c2c1[nH]c1ccccc12,20 µM (active)
5,CC(=O)Oc1ccc2c3c1O[C@H]1[C@@H](OC(C)=O)C=C[C@H]4[C@@H](C2)N(C)CC[C@@]341,inactive
6,O=C1C2CC=CCC2C(=O)N1SC(Cl)(Cl)Cl (stereo not given),25.1 µM (active) and 28.2 µM (active)
7,Clc1ccc(C2(Cn3cncn3)OCCO2)c(Cl)c1,inactive
8,Clc1ccc(N2CC3CCC(C2)N3)nn1,inactive
9,O=C(NCNC(=O)NC1C(=O)NC(=O)N1CO)NC1C(=O)NC(=O)N1CO (stereo not given),inactive
10,C=CCN1CCC23c4c5ccc(O)c4O[C@H]2C(=O)CC[C@@]3(O)C1C5 (stereo not given in full),inactive
11,CC(C)(O)[C@@H]1[C@H]2OC(=O)[C@@H]1[C@]1(O)C[C@H]3O[C@]34C(=O)O[C@H]2[C@]14C,inactive
12,O=C1CCCCC1CN1CCCCC1 (stereo not given),inactive
13,CN1CC[C@@]2(C)c3cc(O)ccc3N(C)C12 (stereo not given in full),35.5 µM (active)
14,CC(=O)O[C@H]1CC[C@H]2[C@@H]3CCC4=CC(=O)CCC4=C3C=C[C@]12C,inactive
15,COc1ccc2[nH]cc(CCN)c2c1,inactive
16,O[C@H]1[C@H]2[C@H](O)CCCN2C[C@H]1O,inactive
17,COC([CH2][Hg])CNC(=O)c1ccccc1OCC(=O)O (stereo not given),inactive
18,O=c1ccc2cc(O[C@@H]3O[C@H](CO)[C@@H](O)[C@H](O)[C@H]3O)c(O)cc2o1,inactive
19,CCCCCCCCOC(=O)c1ccccc1C(=O)OCCCCCCCC,inactive
20,CCNC1(c2cccs2)CCCCC1=O (stereo not given),inactive

# Reference: PubChem BioAssay (NCATS)
